Laboratory results published in publication PMC4336329 (PLoS ONE, 2015).
Out of some 310,000 compounds screened, about 14,000 (4.5%) showed an effect of 50% or more. The effect is printed as a negative number. Only a selection was taken, and strong results are over-represented in it overall.

target: human ether-à-go-go-related gene (hERG) potassium channel (human, UniProt Q12809); assay: primary screen, population patch clamp on CHO cells stably expressing hERG; higher = less effect of the substance
Experimental: Briefly, Chinese hamster ovary (CHO) cells stably expressing the hERG channel were dislodged from tissue culture flasks and dispensed into PPC plates. […] During the recording, background leak currents were estimated by a 100 ms step to -80 mV from an initial holding potential of -70 mV and subtracted from the subsequent current measurement. The campaign was conducted in two phases using slight differences in recording protocol. In the first phase, the initial voltage pulse used a 100 ms step to -30 mV from a holding potential of -70 mV, a 2 s conditioning step to +25 mV, and a 2 s test step to -30 mV. During the second phase of the screen, the potential during the conditioning step was raised to +45 mV. In both phases of the campaign, a secondary voltage pulse was applied using the same parameters as the second phase initial pulse. The initial and secondary pulses were applied in the absence of compound, and upon application of 1 μM and 10 μM test concentrations. […]
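Also: peak tail current of the secondary pulse compared with the same well before compound.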

Chain of human ether-à-go-go-related gene (hERG) potassium channel (Q12809 whole entry, looked up): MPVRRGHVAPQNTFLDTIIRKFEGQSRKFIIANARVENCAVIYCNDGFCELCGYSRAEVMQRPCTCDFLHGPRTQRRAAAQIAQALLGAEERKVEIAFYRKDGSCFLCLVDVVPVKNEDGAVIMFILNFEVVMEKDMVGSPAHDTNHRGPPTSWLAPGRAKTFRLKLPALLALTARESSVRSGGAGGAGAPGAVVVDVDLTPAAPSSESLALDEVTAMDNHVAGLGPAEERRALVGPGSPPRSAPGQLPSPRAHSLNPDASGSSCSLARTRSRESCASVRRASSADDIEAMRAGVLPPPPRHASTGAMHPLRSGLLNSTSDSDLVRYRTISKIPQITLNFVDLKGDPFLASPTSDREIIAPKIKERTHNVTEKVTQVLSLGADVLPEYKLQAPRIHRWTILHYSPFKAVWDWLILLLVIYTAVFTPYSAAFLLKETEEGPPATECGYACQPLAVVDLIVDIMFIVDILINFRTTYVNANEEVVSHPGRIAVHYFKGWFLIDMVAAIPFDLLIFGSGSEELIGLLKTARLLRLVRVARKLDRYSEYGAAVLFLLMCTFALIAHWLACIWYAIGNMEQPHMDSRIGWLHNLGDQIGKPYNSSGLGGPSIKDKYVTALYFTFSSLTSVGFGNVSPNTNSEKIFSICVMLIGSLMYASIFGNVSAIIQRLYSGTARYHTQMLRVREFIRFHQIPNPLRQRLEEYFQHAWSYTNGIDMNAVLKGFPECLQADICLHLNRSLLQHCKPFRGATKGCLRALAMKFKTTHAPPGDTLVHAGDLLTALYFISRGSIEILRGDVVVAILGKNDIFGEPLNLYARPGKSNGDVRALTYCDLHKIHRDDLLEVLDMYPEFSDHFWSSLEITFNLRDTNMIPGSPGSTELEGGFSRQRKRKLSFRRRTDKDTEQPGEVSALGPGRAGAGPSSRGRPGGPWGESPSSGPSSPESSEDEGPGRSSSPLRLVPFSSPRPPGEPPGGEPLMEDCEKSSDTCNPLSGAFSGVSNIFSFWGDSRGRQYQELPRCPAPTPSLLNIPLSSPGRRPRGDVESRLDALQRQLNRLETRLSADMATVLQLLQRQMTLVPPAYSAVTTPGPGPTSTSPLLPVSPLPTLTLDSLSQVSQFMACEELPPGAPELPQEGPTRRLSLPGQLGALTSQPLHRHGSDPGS

Structure (SMILES)	hERG current change (%, negative = inhibition) at 10uM
O=C(Nn1cnc2ccccc2c1=O)c1ccccc1	12.7%
C=CCNc1nc(C(=O)OCC)nc2ccccc12	11.1%
Cc1c(/C=C/C(=O)c2cccs2)cnn1C	-0.723%
O=C(Nc1cccc(-c2ccc(N3CCOCC3)nn2)c1)c1ccc(Cl)cc1	-3.12%
Cn1c(-c2ccccc2)cc2ccccc21	9.39%
Cc1cc(=O)oc2cc(OCC(=O)NC3CCCCC3)ccc12	-60.7%
CN(N=Nc1ccc([N+](=O)[O-])cc1)c1ccccc1	15%
COC(=O)c1cc(S(=O)(=O)N(C)c2ccc(C)c(C)c2)c[nH]1	-20.2%
O=C(NC1CC2CCCC(C1)N2Cc1ccccc1)C1CCCCC1 (stereo not drawn)	-25.2%
Cl.Clc1ccc(Cn2c(CN3CCCC3)nc3ccccc32)cc1	-74.4%
Fc1ccc(-c2n[nH]c(=S)n2Cc2ccccc2)cc1	7.48%
Cn1c(Cc2ccccc2)nnc1SCC(=O)Nc1ccc2c(c1)OCO2	5.64%
CC(C)Cn1nc(C(=O)NCc2ccccc2CN2CCCC2)c2ccccc2c1=O	-38.3%
CNC(=O)c1cc(S(=O)(=O)Nc2ccc3c(c2)OCO3)ccc1C	4.42%
COC(=O)c1cc([N+](=O)[O-])ccc1N1CCN(Cc2ccccc2)CC1	-72.2%
O=C(Nc1nnc(CCN2CCCCC2)s1)c1ccc(Br)cc1	-51.4%
COc1ccccc1N(CC(=O)NCCSCc1ccco1)S(=O)(=O)c1ccccc1	-26.6%
C/C(=N\Nc1ncc(Cl)cc1Cl)c1ccc(C#N)cc1	-4.88%
O=[N+]([O-])c1ccc2nc(NCCCO)nc(-c3ccccc3)c2c1	-22.7%
COc1ccc(S(=O)(=O)N2CCCC2)cc1C(=O)O	30.4%
CC1CCC/C=C/C2CC(O)CC2C(O)/C=C/C(=O)O1 (stereo not drawn)	-2.12%
Cc1ccc(Cn2cccc(NC(=O)NCc3ccccc3)c2=O)cc1	-6.27%
CCS(=O)(=O)N1CCCC(C(=O)NCCc2ccc(OC)c(OC)c2)C1 (stereo not drawn)	13.1%
CC(=O)Oc1ccc(C2OC(=O)c3ccccc3N2C(C)=O)cc1 (stereo not drawn)	1.12%

Structure (SMILES)	hERG current change (%, negative = inhibition) at 10uM
O=C1CN(C(=O)c2cc3ccccc3oc2=O)C(c2ccc(F)cc2)c2cc(F)ccc2N1 (stereo not drawn)	-32.1%
O=C(CC1CCCCC1)Nc1ccccc1-c1ccccc1	6.47%
CCOC(=O)N1CCC(NC(=O)CSCc2nc(-c3cccc(OC)c3)oc2C)CC1	-17.6%
O=C(NC(Cc1ccccc1)c1ccc2c(c1)OCCCO2)c1ccccc1 (stereo not drawn)	19.1%
COC(=O)CNC(=O)C1CCN(S(=O)(=O)c2cnc[nH]2)CC1	-1.84%
O=C1C=C(c2ccc3[nH]ccc3c2)CCC1	16.3%
O=C(Nc1ccc2c(c1)OCO2)Nc1ccc(Br)cn1	3.01%
Cc1cc(C(=O)Nn2c(-c3ccc(Br)cc3)nc3ccccc3c2=O)ccc1[N+](=O)[O-]	8.86%
N=c1c2c3c(sc2nc2n1CCCCC2)CCCCC3	-53%
Clc1ccc(-n2cc(-c3ccc(Br)cc3)[n+]3c2CCCCC3)cc1.[Br-]	-49.4%
Cc1ccc(NC(=O)/C=C\C(=O)O)c([N+](=O)[O-])c1	21.4%
COCC(C)n1c(SCC(=O)Nc2oc(C)c3c(C)n[nH]c(=O)c23)nc2ccccc2c1=O (stereo not drawn)	6.9%
CCCCn1c(NC(=O)C2CCCCC2)nc2ccccc21	4.63%
COc1ccc2cc(-c3ccccc3)c(=O)oc2c1	18%
C=CCn1c(SCC(=O)Nc2c(C)n(C)n(-c3ccccc3)c2=O)nc2sc(C)c(-c3ccccc3)c2c1=O	-54%
CN1CCN(C(=O)C2CCCN(S(=O)(=O)c3ccc(Br)cc3)C2)CC1 (stereo not drawn)	-5.87%
CCC(C)(C)NC(=O)Cc1ccccc1OC	23%
COc1cc(NC(=O)C/C(C)=N/NC(=O)c2cccs2)c(OC)cc1Cl	-14.4%
CCc1ccc2oc(-c3ccc(NC(C)=O)cc3)nc2c1	10.7%
O=C(NCc1ccc(Cl)s1)C1CCC(=O)N(CCc2ccccn2)C1 (stereo not drawn)	-10.1%
COc1ccccc1NC(=O)CN1CCN(c2ccccc2)CC1	-12.7%
CCN(Cc1ccncc1)C(=O)c1ccco1	-73.5%
CC(=O)c1ccc(NC(=O)CN2CCC(C(=O)c3ccc(F)cc3)CC2)cc1	-22.9%
CS(=O)(=O)c1ccc(C(=O)OCC(=O)NC(=O)C2CCCCC2)cc1[N+](=O)[O-]	28.1%

Structure (SMILES)	hERG current change (%, negative = inhibition) at 10uM
OC(c1ccccc1)(c1ccccc1)C1CCN(C(=S)NCCc2ccccc2)CC1	16.3%
COc1cc(OC)cc(-c2cc3nc(C)c(CCC(=O)NCc4ccccc4)c(C)n3n2)c1	-33.8%
COc1ccc(S(=O)(=O)N2CCC(C(=O)NCCC3=CCCCC3)CC2)cc1C	-56.2%
COc1ccc(C(CCNCc2ccc(F)cc2)c2ccc(F)cc2)cc1 (stereo not drawn)	-64.6%
CCc1cc(C(=O)OC)c(NC(=O)CC2SC(N)=NC2=O)s1 (stereo not drawn)	-6.56%
Brc1ccc(C2=Nn3cnnc3SC2)cc1	13.6%
COc1ccc2oc(C(=O)N(C)Cc3ccc4c(c3)OCCO4)c(C)c2c1	-10.5%
Cc1ccc(COc2coc(CN3CCN(C(=O)c4ccco4)CC3)cc2=O)cc1	-48.4%
CN(Cc1ccccc1NCC(=O)Nc1ccccc1C#N)C1CCCCC1	-33%
CCCc1cc(=O)n2nc(N3CCC(C(=O)NCc4ccco4)CC3)sc2n1	-44.4%
COc1ccc(NC(=S)NC(NC(=O)CF)C(Cl)(Cl)Cl)cc1[N+](=O)[O-] (stereo not drawn)	15%
COc1ccc(/C=C/C(=O)N(C)C2CCS(=O)(=O)C2)cc1OC (stereo not drawn)	2.01%
O=C(Nc1ccc2c(c1)OCCO2)C1CCN(C(=O)c2ccc([N+](=O)[O-])cc2)CC1	-65.6%
COC(=O)c1ccc(CSc2nnc(NC(C)C)s2)o1	29.8%
OC1CCCN(Cc2cn(Cc3ccccc3)nc2-c2cc3ccccc3o2)C1 (stereo not drawn)	-44.7%
C/C(=N/O)c1cc(C(C)(C)C)c(O)c(C(C)(C)C)c1	14.6%
CCOc1c(Cl)cc(CNCc2ccccn2)cc1OC.Cl	-18.7%
CCOc1ccc(Oc2ccc(S(=O)(=O)N3CCOCC3)cc2NC(=O)C2=COCCO2)cc1	-41.9%
C/C(=N/NC(=O)CNC(=O)c1ccccc1)c1ccc(C)cc1	-41.5%
CCCc1cc(=O)oc2cc(C)cc(OCc3nn[nH]n3)c12	13%
CCCCS(=O)CC(COc1ccc(Cl)cc1)OC(=O)c1ccccc1 (stereo not drawn)	-56.3%
CCCCNc1c(-c2ccc(-c3ccc(C(C)=O)cc3)c(OC)c2)nc2cnccn12.O=C(O)C(F)(F)F	-52.3%
Br.Cc1ccc(C)c(C(=O)CN2C3=NCCCN3c3ccccc32)c1	-69.2%
CCOC(=O)CSc1nnc(-c2ccccc2)o1	7.66%

Structure (SMILES)	hERG current change (%, negative = inhibition) at 10uM
CN(C)c1ccnc2sc3c(=O)n(Cc4ccccc4)cnc3c12	-51%
CCOC(=O)c1cnc2c(Cl)cccc2c1NCCN(C)C.Cl	-25.6%
CC1(C)CC(NC(=O)COc2ccc3ccccc3c2)CC(C)(C)N1	-12.6%
CCCCN(CC)CCNC(=O)c1nn(-c2ccc(OC)cc2)c(=O)c2c1c1ccccc1n2C	0.748%
O=C(N/N=C/c1cccnc1)c1ccccc1	17.3%
Cc1ccc(C(=O)c2cc3c(cc2N)OCCO3)cc1	-11.4%
COC(=O)c1ccccc1C(=O)N1CCCC(CCC(=O)NCc2ccc(F)c(F)c2)C1 (stereo not drawn)	-10.1%
CCCn1c(=O)c(C(=O)NCc2cccnc2)c(O)c2ccccc21	-34.7%
CCN1CCc2c(sc(NC(=O)c3ccc(C(=O)c4ccccc4)cc3)c2C(N)=O)C1.Cl	-55.4%
COc1ccc(CCC(=O)NCCS(=O)(=O)N2CCN(c3ccccc3F)CC2)cc1	-63.2%
CCOC(=O)C1(CCOc2ccccc2)CCN(Cc2cccc(OC)c2)CC1	-76.1%
Cc1c(CN2CCN(CC(C)(C)C)C(CCO)C2)[nH]c2ccccc12 (stereo not drawn)	12.2%
O=C1N(Cc2cccnc2)C[C@@H]2C[C@@H](c3ccc4nonc4c3)N3CCC[C@@]123	-59.1%
COc1ccccc1/C=C1/C(=O)ON=C1C	12.5%
COc1ccc(N2CCN(CC(=O)c3ccc(Cl)cc3)CC2)cc1	10.5%
O=C(NC1CC1)C1CCN(C2CCN(C(=O)/C=C/c3ccc(F)cc3)CC2)CC1	-62.9%
COC(=O)Cc1csc(Nc2ccc(Cl)cc2)n1	7.01%
CCC(C(=O)N1CC2(C)CC1CC(C)(C)C2)N1C(=O)c2ccccc2C1=O (stereo not drawn)	-18.3%
CCN1CCN(C(=O)c2nn(-c3ccc(OC)cc3)c(=O)c3c2c2ccccc2n3C)CC1	-4.67%
COc1ccc(Cn2c(-c3ccco3)nc3c(c(=O)c4ccccc4n3C)c2=O)cc1	-35.3%
CCN1CCN(c2oc(COc3ccc(-c4ccccc4)cc3)nc2C#N)CC1	-55.8%
